In PubChem BioAssay AID720553 (National Center for Advancing Translational Sciences (NCATS), 2013) one finds activity change data, which are given here for 40 compounds.

Screen size: about 340,000 compounds; about 3,300 (0.97%) were called active. Only a selection was taken, and actives are over-represented in it overall. A number with no mark means an inactive call.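 How the source made its calls: active means maximum activity change below -70%; inconclusive means maximum activity change from -70% to -50%; inactive means maximum activity change above -50%.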
On the % scale 0 is the no-effect control and ±100 the full control effect.

This test deals with Potassium voltage-gated channel subfamily H member 2, brain isoform KCNH2 3.1 (human). The test is described as follows: qHTS for Inhibitors of KCHN2 3.1: Mutant qHTS. As to conditions: U2OS KCNH2 3.1, thallium flux FluxOr; hits give low values. An excerpt:
Many antipsychotic drugs that inhibit the neurotransmitter dopamine also bind to hERG1 channel which might help explain their antipsychotic activity but also produces cardiac side effects. The discovery of the novel KCNH2 3.1 isoform offers a potential new target for the development of antipsychotic drugs without cardiac side effects. This proposal will use a high throughput thallium flux assay developed for KCNH2 to screen compounds that modulate the activity of KCNH2 3.1. The wild type KCNH2 channel will also be screened in parallel to help define the selective modulators of this KCNH2 3.1 potassium channel. The resulting compounds will be validated in electrophysiology experiments. The availability of animal models will allow future testing in vivo for effects on memory and other aspects of animal physiology linked with psychosis. NIH Chemical Genomics Center [NCGC] NIH Molecular Libraries Probe Centers Network [MLPCN] MLPCN Grant: MH096539 Assay Submitter (PI): James Barrow, Johns Hopkins University, Lieber Institute for Brain Development
U2OS cells were resuspended in cell media containing 10% fetal calf serum (FCS) at a concentration of 2 million cells / mL. The solution was treated with the mutant (3.1) virus at 1.77 x 10^8 / mL and allowed to incubate at room temperature in the dark. After 4 hours of incubation, DMEM + 10% fetal bovine serum (FBS) was added to the cell solution. Three microliter was then dispensed into a 1536 tissue culture treated black assay plates which were incubated overnight at 37 C. Two microliter of loading buffer (HBSS + HEPES + Red40 dye quencher + FluxOr dye) was added and the assay plates were incubated for 45 min at room temperature in the dark. […] A stimulation buffer was added to the plate and the second kinetic read (2 min) was obtained. The rate constant was calculated from the kinetic reads and normalized to the positive and negative DMSO controls.
Background: qHTS replaces the single test concentration by a dilution series.
Consider `COc1ccc2[nH]c3c(c2c1)CCN[C@H]3C`, for which the activity change is 2.31%. The figure for `N#Cc1ccc(Cn2cc(C(=O)c3ccco3)c3ccccc32)cc1` is -80.8% (active). Turning to `NC(=O)Cn1cc(C(=O)c2ccccc2F)c2ccccc21`, the activity change was 3.8%.

Consider `CC(=C1C(=O)c2ccccc2C1=O)N1CCN(CCN=Cc2c(O)n(C)c(=O)n(C)c2=O)CC1`, for which the activity change was 10.3%.

For the compound `CC(=CCOc1ccc2ccc(=O)oc2c1)C1=CC(=O)C(C)(C)O1`, the activity change was 4.08%.

Regarding `COC(=O)C1=C(c2ccc(F)cc2OCc2ccccc2)C[C@@H]2CC[C@H]1N2C(=O)NCc1ccc(OC)c(OC)c1`, the activity change is -73.8% (active). Regarding `CC(=O)NC(=O)NC(C)Cc1ccccc1` (stereo not given), the activity change was -18.9%. The figure for `CNC(=O)O/N=C(\N)Cc1csc2ccc(Cl)cc12` is 4.55%; for `COC(=O)C1=C(c2ccc(C(C)=O)cc2)C[C@@H]2CC[C@H]1N2C(=O)NCCNC(C)=O` it is 21.5%. `COC(=O)CN1C(=O)C2(C(C(=O)OC)=C(N)Oc3ccccc32)C2=C1CC(C)(C)CC2=O` (stereo not given): the activity change is -17.7%. The same measure for `O=c1c2ccccc2nc(/C=C/c2ccc(F)cc2)n1-c1ccccc1O`: -2.48%; for `CCOC(=O)C1(Cc2ccc(Cl)cc2)CCN(C(C)CCn2cccn2)CC1` (stereo not given): -115% (active); for `CN1CCN(C(=O)COc2ccc(C(C)(C)C)cc2Br)CC1`: -2.07%. The same measure for `COc1cc(OC)cc(C2(C#N)CCN(C)CC2)c1`: 5.57%.

As to `CC(C)c1ccc(OCC(=O)N2CCN(C)CC2)c(Br)c1`, the activity change was -93.1% (active).

Consider `CSc1ccc(C(=O)C2CCCN(Cc3ccn[nH]3)C2)cc1` (stereo not given), for which the activity change was -19%. The figure for `CCOC(=O)C1(CCc2ccccc2)CCN(Cc2ccco2)CC1` is -96.9% (active); for `OCC#CC[N+]1(CC#Cc2ccccc2)CCCC1` it is 13.7%; for `Cc1cc(C)cc(NC(=S)NC2CC3CCCC(C2)N3Cc2cccs2)c1` (stereo not given) it is -73.1% (active).

On to `COC(=O)C1=C(c2ccc(F)cc2OCc2ccccc2)C[C@@H]2CC[C@H]1N2C(=O)NCc1ccc(C(C)(C)C)cc1`, for which the activity change was -19.4%. The figure for `COc1ccc(C(=O)C2CCCN(Cc3ccc(C)s3)C2)cc1OC` (stereo not given) is -13%. The figure for `c1ccc(C2NCc3ccccc3-n3cccc32)cc1` (stereo not given) is 12.2%; for `CCN1c2nc3c(C)cccn3c(=O)c2CC2(C(=O)N(C)C(=O)N(C)C2=O)C1C` (stereo not given) it is -4.08%. For `CN(C)c1nc(N(C)C)nc(N(C#N)CCCl)n1`, the activity change is -8.4%. The figure for `CC(Cc1ccccc1)NC=O` (stereo not given) is 13.6%; for `CCOC(=O)C1(c2ccccc2)CCN(CC(O)c2ccc(NC(C)=O)cc2)CC1` (stereo not given) it is -5.82%. The same measure for `CC1=CC(=Cc2sc3ccccc3[n+]2C)C=C(C)O1`: -4.47%.

`c1ccc(CCN2CCC3(CC2)OCCO3)cc1`: the activity change is -0.723%. Regarding `COC(=O)C1=C(c2ccc(F)cc2OCc2ccccc2)C[C@@H]2CC[C@H]1N2C(=O)NCc1ccc2[nH]ccc2c1`, the activity change was 1.25%. Turning to `CC1C2Cn3c(nc4ccccc43)C1N(C)O2` (stereo not given), the activity change is 20.5%. Turning to `Cc1ncoc1C(=O)NCC1=C(c2cccc3ccccc23)C[C@@H]2CC[C@H]1N2Cc1ccco1`, the activity change was -7.12%. The same measure for `c1ccc(CCNC2CCCCCC2)cc1`: 12.5%; for `CC1CC=CCC12C(=O)NC(=S)NC2=O` (stereo not given): 10.6%; for `CC(Cc1ccccc1)NCCC(c1ccccc1)c1ccccc1` (stereo not given): -112% (active).

Turning to `CSC1=NP(=S)(SC)N(C)c2nc3n(c21)CCC3` (stereo not given), the activity change was -5.66%.

For the compound `COc1cccc(CN2CCCC(C(=O)c3ccccc3SC)C2)c1O` (stereo not given), the activity change was -72.3% (active). The same measure for `COP(=O)(OC)C(NC(=O)c1ccc(C)cc1)C(Cl)(Cl)Cl` (stereo not given): 10.5%; for `CC1(C)C(c2ccccc2)=NC(c2cccnc2)=[N+]1[O-]`: 0.45%; for `Cn1c(O)c(C=Nc2ccc3c(c2)CCC3)c(=O)n(C)c1=O`: -17.3%. The same measure for `CC(C)c1ccc(OCC(=O)N2CCCN(C)CC2)cc1`: 10.3%.
